Reference: PubChem BioAssay (NCATS)
Inconclusive results are not listed. The source made the active and inactive calls. Calls follow the shape of the dose curve; as a rule, active = well fitted curve in the direction sought with a large enough effect; inconclusive = small, poorly fitted or top-dose-only effect, or another doubt; inactive = no such curve, though single readings can be large; an effect the other way counts as inactive or inconclusive.

Experiments:
[1] = Quantitative High-Throughput drug screen in 47 multiple myeloma cell lines against the NCATS MIPE library collection: KMS12PE_JCRB cell viability assay (AID 1918972); also: nearly all actives have a fitted effect of over 30% in size
In short: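 We plated 500 myeloma cells per well, pinned in MIPE 4.0 compounds, and incubated for 48 hours at 37C. ATP was then quantified with CellTiter-Glo, with DMSO and media-only wells defining 100% and 0%.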

[2] = Quantitative High-Throughput drug screen in 47 multiple myeloma cell lines against the NCATS MIPE library collection: MOLP8_DSMZ cell viability assay (AID 1918977); also: nearly all actives have a fitted effect of over 45% in size
In short: (§1)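 Plated at 500 cells per well, myeloma lines received MIPE 4.0 compounds by pin tool. Following 48 h culture at 37 °C, CellTiter-Glo luminescence gave viability relative to DMSO and media-only controls.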

[3] = Quantitative High-Throughput drug screen in 47 multiple myeloma cell lines against the NCATS MIPE library collection: NCIH929_DSMZ cell viability assay (AID 1918978); also: nearly all actives have a fitted effect of over 35% in size
In short: as §1

[4] = Quantitative High-Throughput drug screen in 47 multiple myeloma cell lines against the NCATS MIPE library collection: KMS20_JCRB cell viability assay (AID 1918973); also: nearly all actives have a fitted effect of over 45% in size
In short: (§2)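 Approved and investigational drugs from MIPE 4.0 were added by pin tool to 500 cells per well. After 48 hours at 37C, ATP-based CellTiter-Glo luminescence indicated remaining viability.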

[5] = Quantitative High-Throughput drug screen in 47 multiple myeloma cell lines against the NCATS MIPE library collection: KMS26_JCRB cell viability assay (AID 1918975); also: nearly all actives have a fitted effect of over 45% in size
In short: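 Myeloma cells (500 per well) were exposed to MIPE 4.0 compounds by pin transfer and incubated 48 hours at 37C, 5% CO2. Viability was read as ATP by CellTiter-Glo luminescence, normalised to DMSO (100%) and media-only (0%) wells.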

[6] = Quantitative High-Throughput drug screen in 47 multiple myeloma cell lines against the NCATS MIPE library collection: MM1S_ATCC cell viability assay (AID 1918980); also: nearly all actives have a fitted effect of over 45% in size
In short: as §1

[7] = Quantitative High-Throughput drug screen in 47 multiple myeloma cell lines against the NCATS MIPE library collection: MMM1_PLB cell viability assay (AID 1918976); also: nearly all actives have a fitted effect of over 35% in size
In short: as §1

[8] = Quantitative High-Throughput drug screen in 47 multiple myeloma cell lines against the NCATS MIPE library collection: KMS21BM_JCRB cell viability assay (AID 1918974); conditions: ATP luminescence, 48 h; viability: at 45.8 µM (top of the series) unless noted
In short: as §2

[9] = Quantitative High-Throughput drug screen in 47 multiple myeloma cell lines against the NCATS MIPE library collection: OCIMY1_PLB cell viability assay (AID 1918979); also: nearly all actives have a fitted effect of over 35% in size
In short: as §1
Potency is read from the fitted curve at half-maximal effect.

For `CCn1cc(C(=O)O)c(=O)c2ccc(C)nc21`, the Potency [1] was “inactive”, the Potency [2] was “inactive” and the Potency [3] was “inactive”.
For `CCNc1cc(NC2CCC(O)CC2)nc(Nc2ccc3c(ccn3Cc3ccccc3)c2)n1` (stereo not given), the Potency [4] was 37.2 µM (active).
With `CC1(C)O[C@H]2C[C@@H]3[C@H]4CCC5=CC(=O)C=C[C@]5(C)[C@@]4(F)[C@@H](O)C[C@]3(C)[C@]2(C(=O)CO)O1` the Potency [1] was “inactive”, the Potency [5] was “inactive” and the Potency [3] was 26.4 µM (active). The Potency [6] was 0.0132 µM (active).
With `O=C1C[C@@H](c2ccc(O)cc2)Oc2cc(O)cc(O)c21` the Potency [1] was “inactive”, the Potency [7] was 1.48 µM (active) and the Potency [2] was “inactive”. For the same compound, the Potency [3] was “inactive” and the Potency [6] was 10.5 µM (active).
In the case of `O=c1c(O)c(-c2ccc(O)cc2)oc2cc(O)cc(O)c12`, the Potency [4] is reported as 14.8 µM (active), the Potency [8] is reported as 5.9 µM (active) and the Potency [3] is reported as 9.35 µM (active). For the same compound, the Potency [9] was “inactive” and the Potency [6] was 18.7 µM (active).
With `O=c1cc(-c2ccccc2)oc2cc(O)c(O)c(O)c12` the Potency [1] was “inactive”, the Potency [7] was 23.5 µM (active) and the Potency [6] was 18.7 µM (active).
In the case of `C[C@@H]1CCN(C(=O)CC#N)C[C@H]1N(C)c1ncnc2[nH]ccc12`, the Potency [1] is reported as “inactive”, the Potency [7] is reported as “inactive” and the Potency [3] is reported as “inactive”. For the same compound, the Potency [9] was “inactive” and the Potency [6] was 2.64 µM (active).
With `C[C@H](NC(=O)C(=O)Nc1ccccc1C(C)(C)C)C(=O)N[C@@H](CC(=O)O)C(=O)COc1c(F)c(F)cc(F)c1F` the Potency [1] was 4.69 µM (active), the Potency [8] was 6.62 µM (active) and the Potency [5] was “inactive”. For the same compound, the Potency [7] was “inactive”, the Potency [3] was “inactive” and the Potency [6] was 11.8 µM (active).
In the case of `O=C1NC(=O)C(=Cc2ccc3c(c2)OC(F)(F)O3)S1`, the Potency [4] is reported as 13.2 µM (active), the Potency [8] is reported as 3.32 µM (active) and the Potency [5] is reported as 18.7 µM (active). For the same compound, the Potency [7] was 10.5 µM (active), the Potency [2] was “inactive” and the Potency [6] was 20.9 µM (active).
For `Clc1ccc(CCC(Cn2ccnc2)Sc2c(Cl)cccc2Cl)cc1` (stereo not given), the Potency [1] was 14.8 µM (active), the Potency [8] was 23.5 µM (active) and the Potency [7] was 26.4 µM (active).
In the case of `C[C@]12CC[C@@H]3c4ccc(O)cc4CC[C@H]3[C@H]1C[C@@H](O)[C@H]2O`, the Potency [4] is reported as “inactive”, the Potency [5] is reported as 0.0418 µM (active) and the Potency [7] is reported as 13.2 µM (active). The Potency [3] was “inactive” and the Potency [9] was “inactive”.
With `N#C[C@H]1C[C@H]2C[C@@H]2N1C(=O)[C@@H](N)C12CC3CC(CC(O)(C3)C1)C2` the Potency [1] was “inactive”, the Potency [7] was 1.48 µM (active) and the Potency [9] was “inactive”. The Potency [6] was 4.18 µM (active).
For `CO[C@@H](C(=O)N1Cc2[nH]nc(NC(=O)c3ccc(N4CCN(C)CC4)cc3)c2C1)c1ccccc1`, the Potency [4] was 16.6 µM (active), the Potency [8] was 1.87 µM (active) and the Potency [3] was 11.8 µM (active). For the same compound, the Potency [9] was “inactive” and the Potency [6] was 20.9 µM (active).
In the case of `COc1ccc2cccc(CCNC(C)=O)c2c1`, the Potency [1] is reported as “inactive” and the Potency [3] is reported as “inactive”.
With `O=C1c2c(O)cc(O)cc2O[C@H](c2cc(O)c(O)c(O)c2)[C@H]1O` the Potency [1] was “inactive”, the Potency [5] was 20.9 µM (active) and the Potency [7] was 10.5 µM (active). For the same compound, the Potency [3] was “inactive” and the Potency [6] was 20.9 µM (active).
For `CC[C@@H]1C=C(C)C[C@H](C)C[C@H](OC)[C@H]2O[C@@](O)(C(=O)C(=O)N3CCCC[C@@H]3C(=O)O[C@H](C(C)=C[C@@H]3CC[C@H](Cl)[C@H](OC)C3)[C@H](C)[C@@H](O)CC1=O)[C@H](C)C[C@H]2OC`, the Potency [1] was 7.43 µM (active), the Potency [7] was 11.8 µM (active) and the Potency [6] was 14.8 µM (active).
In the case of `COc1ccc(-c2cc(=O)c3c(O)cc(O)cc3o2)cc1O`, the Potency [4] is reported as 4.18 µM (active), the Potency [5] is reported as 5.9 µM (active) and the Potency [7] is reported as 0.935 µM (active). The Potency [3] was 2.64 µM (active) and the Potency [6] was 6.62 µM (active).
With `O=C(O)c1c(Cl)c(Cl)c(Cl)c(Cl)c1-c1c2cc(I)c(=O)c(I)c-2oc2c(I)c(O)c(I)cc12` the Potency [1] was 10.5 µM (active), the Potency [3] was 6.62 µM (active) and the Potency [6] was 6.62 µM (active).
In the case of `COc1cc(Nc2ncc(F)c(Nc3ccc4c(n3)NC(=O)C(C)(C)O4)n2)cc(OC)c1OC`, the Potency [4] is reported as 1.05 µM (active), the Potency [5] is reported as 9.35 µM (active) and the Potency [7] is reported as 1.48 µM (active). For the same compound, the Potency [9] was 1.66 µM (active) and the Potency [6] was “inactive”.
With `NC(=O)c1ccc2nc(-c3ccc(Oc4ccc(Cl)cc4)cc3)[nH]c2c1` the Potency [4] was 5.26 µM (active), the Potency [8] was 18.7 µM (active) and the Potency [3] was 0.0235 µM (active).
For `O=C(Nc1ccccc1Br)N[C@@H]1CCN(c2ccc(C(F)(F)F)cn2)C1`, the Potency [1] was “inactive”, the Potency [7] was 23.5 µM (active) and the Potency [2] was “inactive”. The Potency [3] was “inactive” and the Potency [9] was “inactive”.
With `C[N+](C)(C)CC(=O)O` the Potency [1] was “inactive” and the Potency [6] was “inactive”.
For `CC(C)OC(=O)CCCC=CC[C@@H]1[C@H](C=C[C@@H](O)COc2cccc(C(F)(F)F)c2)[C@H](O)C[C@@H]1O`, the Potency [1] was “inactive”, the Potency [7] was 14.8 µM (active) and the Potency [2] was 26.4 µM (active). For the same compound, the Potency [3] was 18.7 µM (active).
For `O=c1c(-c2ccc(O)cc2)coc2cc(O)ccc12`, the Potency [1] was “inactive”, the Potency [7] was 5.26 µM (active) and the Potency [6] was 13.2 µM (active).
